CYP2C9 inhib: human CYP2C9 inhibition | P11712 | inhibition, % at 5 µM | AID 777 | CYP2C9 Supersomes, luciferin-H conversion, luminescence | hit rate 20% among 96,000;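 active = blocking of liver enzyme CYP2C9 beyond about 50% at 5 µM, limit read from the data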
CYP2C19 inh: blocks human cytochrome P450 2C19 | AID 778 | hit rate 21% among 96,000 | inhibition, % at 5 µM | P33261 | CYP2C19 Supersomes, luciferin-H EGE luminescence, 30 min;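 active = CYP2C19 inhibition above a set limit at 5 µM in the primary screen, cut at about 50% in these data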;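 also: plate controls were negative control wells for no effect and 2.5 mM tranylcypromine positive control for full effect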
Target sequence (P33261 whole entry, looked up): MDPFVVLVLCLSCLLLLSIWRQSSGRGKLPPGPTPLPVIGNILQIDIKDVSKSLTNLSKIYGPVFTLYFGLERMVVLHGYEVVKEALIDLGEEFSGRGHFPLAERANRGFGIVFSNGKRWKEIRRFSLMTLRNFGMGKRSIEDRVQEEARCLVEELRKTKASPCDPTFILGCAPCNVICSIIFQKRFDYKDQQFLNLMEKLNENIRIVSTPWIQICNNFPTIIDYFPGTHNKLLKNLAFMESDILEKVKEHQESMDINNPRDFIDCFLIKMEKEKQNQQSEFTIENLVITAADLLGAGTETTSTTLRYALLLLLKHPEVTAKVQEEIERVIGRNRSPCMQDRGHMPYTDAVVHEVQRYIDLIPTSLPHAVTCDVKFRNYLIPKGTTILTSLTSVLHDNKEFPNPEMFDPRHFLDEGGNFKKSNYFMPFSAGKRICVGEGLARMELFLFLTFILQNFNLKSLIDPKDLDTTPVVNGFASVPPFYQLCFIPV
Measles CPE: protection of cells from measles virus | Measles virus-infected cells, CPE protection, absorbance | protection (pct of control), % at 4 µM | hit rate 1.5% among 140,000 | AID 841; in the data active = protection mostly above about 24%, no sharp cut-off; inactive = mostly below about 26%
CYP2C9 activ: increases human cytochrome P450 2C9 activity; hit rate 1.4% among 96,000; AID 1024; activation factor at 5 µM; recombinant CYP2C9, luciferin-H conversion, luminescence; hits give high values; factor 1 = untreated enzyme, 0 = blocked;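 active = activation factor of 2 or more for CYP2C9 at a 5 µM dose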;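 also: 0 = sulfaphenazole-blocked wells and 1 = vehicle-only wells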
CYP2C19 activ: increases human CYP2C19 enzyme activity; 96,000 tested, under 10 active; recombinant CYP2C19, luciferin-H EGE luminescence; hits give high values; 0 = fully inhibited enzyme, 1 = untreated enzyme; P33261; activation factor at 5 µM;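 active = activation factor of at least 2 at 5 µM in the primary screen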;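 also: 0 = wells with 2.5 mM tranylcypromine and 1 = vehicle-only wells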
The depositor's hits bear a star; nt = no result given. An excerpt weighted towards active compounds, which were near 22% of everything screened.

SMILES	CYP2C9 inhib	CYP2C19 inh	Measles CPE	CYP2C9 activ	CYP2C19 activ
CCC1CCCCN1C(=O)Cn1c(C(=O)OC)cc2sc(Cl)cc21 (stereo unspecified)	6.7	31.3	2.0	0.9	0.7
CC(C)n1c(N2CCN(C(=O)Nc3ccccc3)CC2)nc2ccccc21	52.3*	36.2	5.2	0.5	0.6
COc1ccccc1NS(=O)(=O)c1cccc(C(=O)N/N=C/c2ccc(N3CCOCC3)cc2)c1	nt	nt	8.8	nt	nt
O=C(Cn1ncc2c1-c1ccccc1OC2)Nc1ccc(S(=O)(=O)N2CCCCC2)cc1	68.2*	16.9	5.3	0.3	0.8
Cc1ccc(OCC(=O)NNC(=O)C(C)Sc2ncnc3sc(C)c(C)c23)cc1 (stereo unspecified)	15.7	31.2	17.5	0.8	0.7
C(=N\Nc1ncnc2sc3c(c12)CCC3)/c1cccs1	21.4	17.9	14.0	0.8	0.8
COc1ccc(C(=O)NC(=S)N(CCC(C)C)c2c(N)n(Cc3ccccc3)c(=O)[nH]c2=O)cc1	nt	nt	5.4	nt	nt
CCN(Cc1ccccc1)C(=O)CCc1nc(-c2ccc(C)cc2)no1	88.5*	81.4*	8.8	0.1	0.2
O=C(Cn1c(CN2CCCCC2)nc2ccccc2c1=O)NC1CCCCC1	nt	nt	8.8	nt	nt
CCSc1nnc(NC(=O)COc2ccccc2)s1	75.7*	53.1*	10.3	0.2	0.5
Cc1cccc(OCC(=O)NC(Cc2ccccc2)C(=O)O)c1 (stereo unspecified)	nt	nt	6.5	nt	nt
Cc1c(C(=O)N2CCC(C(N)=O)CC2)sc(N)c1C#N	0.5	-1.6	6.4	1	1
N#CCCN1CCN(C(=S)c2ccc(-c3cc(Cl)ccc3Cl)o2)CC1	-173.8	29.9	2.6	2.7*	0.7
Brc1ccc2nc(CSc3ncn[nH]3)cn2c1	-9.7	52.3*	8.8	1.1	0.5
CC1=C(C(=O)OCC2CCCO2)C(c2ccncc2)C2=C(CCCC2=O)N1 (stereo unspecified)	48.4	75.2*	5.7	0.5	0.2
COc1cc(OC)c(C2=NOC(C(=O)O)C2)cc1Cl (stereo unspecified)	-62.8	-7.7	5.4	1.6	1.1
Cc1ccc(C2CC(=O)NC(SCc3ccccc3)=C2C#N)o1 (stereo unspecified)	52.7*	34.3	18.1	0.5	0.7
CCOc1ccc(NC2=C(Cl)C(=O)N(Cc3ccccc3)C2=O)cc1	4.9	-2.2	12.7	1	1
CCOC(=O)c1c(C)[nH]c(C)c1C(=O)COC(=O)CCOc1ccccc1OC	83.3*	77.0*	4.1	0.2	0.2
Cc1cccc(C(C)C)c1NC(=O)CSc1nncn1C	-4.4	-14.3	7.6	1	1.1
NC(=O)c1cc(S(=O)(=O)Nc2cccc(F)c2)co1	12.3	36.9	8.1	0.9	0.6
CN(C)S(=O)(=O)c1cccc(NC(=O)COc2nc3ccccc3nc2N2CCOCC2)c1	nt	nt	17.7	nt	nt
C(=C\c1ccccc1)/CSc1nnc(-c2ccccc2)n1Cc1ccco1	48.7	46.6	4.1	0.5	0.5
CC1CCN(c2ccc(N3C(=O)C4CCCCC4C3=O)cc2[N+](=O)[O-])CC1 (stereo unspecified)	nt	nt	48.5*	nt	nt
CCCCSCCCNC(=O)Nc1cccc(OC)c1	72.6*	80.5*	8.9	0.3	0.2
SMILES	CYP2C9 inhib	CYP2C19 inh	Measles CPE	CYP2C9 activ	CYP2C19 activ
CCn1c2ccccc2c2nnc(SCc3ccc(C(=O)OC)o3)nc21	21.9	47.5	4.8	0.8	0.5
CN(c1ccccc1)S(=O)(=O)c1cc(C(=O)c2nccn2C)ccc1Cl	91.3*	98.7*	5.3	0.1	0
CC(=O)c1cc2c(cc1NC(=O)CN1CCCCCCC1)OCO2	68.7*	83.4*	12.7	0.3	0.2
CSc1c(CC(=O)Nc2ccccc2Cl)n(Cc2ccccc2)c2ccccc12	7.9	14.2	3.8	0.9	0.9
Cc1nn2c(-c3ccncc3)nnc2c2ccccc12	25.5	85.2*	9.2	0.7	0.1
c1ccc(OCc2nnnn2-c2ccccc2)cc1	nt	nt	12.3	nt	nt
CCCCNC(=O)CCNS(=O)(=O)c1ccc(C)cc1	-160.9	17.6	3.9	2.6*	0.8
Cc1noc(/C=C/N(C)C)c1S(=O)(=O)NC1CCCCC1	29.7	25.5	30.4	0.7	0.7
Cc1ccccc1-c1nnc(-c2ccc(Cl)cc2)o1	8.6	14.6	6.6	0.9	0.9
COc1ccc(NS(=O)(=O)c2ccc3nc(COc4ccc5ccccc5c4)[nH]c3c2)cc1	nt	nt	6.2	nt	nt
O=C(CSc1ncnc2c1cnn2CCO)Nc1cccc(C(F)(F)F)c1	nt	nt	8.6	nt	nt
CSc1ccc(C2C(C#N)=C(N)Oc3c2ccc(=O)c2c(C)oc(C)c32)cc1 (stereo unspecified)	59.4*	16.7	4.2	0.4	0.8
CCOC(=O)c1[nH]c(=O)[nH]c1COC(=O)c1cc2ccccc2o1	57.0*	12.5	39.7*	0.4	0.9
Cc1cccc(C)c1NC(=O)COC(=O)c1ccc(N2CCCC2)c([N+](=O)[O-])c1	nt	nt	27.7	nt	nt
O=C1c2cccc3cccc(c23)C(=O)N1CCCN(C(=O)c1cccs1)c1cccc(F)c1	nt	nt	8.8	nt	nt
CCc1ccc(N(C(=O)CNC(=O)c2cccs2)C(C(=O)NC(C)(C)C)c2cc(OC)c(OC)c(OC)c2)cc1 (stereo unspecified)	41.2	35.7	4.5	0.6	0.6
Cc1nnc(SCCn2c(N3CCC(C)CC3)nc3c2c(=O)[nH]c(=O)n3C)s1	40.1	11.1	15.1	0.6	0.9
CCOC(=O)c1sc(NC(C)=O)c(C(=O)OCC)c1C	23.8	26.9	6.9	0.8	0.7
CC(=O)Nc1cccc(Oc2ncnc3scc(-c4ccc(C(C)C)cc4)c23)c1	nt	nt	59.9*	nt	nt
CC(C)(C)c1nn(-c2ccccc2)c2[nH]c(=O)c(CNCc3ccc4c(c3)OCO4)cc12	-30.3	13.1	0.5	1.3	0.9
CCc1cc2c(nc1CC)CCN(CC/C(C)=N/O[C@@H](C)c1cc(-c3c(C)cc(C)cc3C)no1)C2	nt	nt	24.5*	nt	nt
O=c1c(C=NCCCn2ccnc2)c(-c2ccccc2)[nH]n1-c1nc2ccccc2s1	98.5*	91.7*	15.1	0	0.1
COc1cccc(Nc2nc(-c3ccc(O)cc3)cs2)c1	82.1*	48.7	8.7	0.2	0.5
CCc1c(C)nc2ncnn2c1N1CCC(C(=O)NCc2cccc(OC)c2)CC1	-2.1	5.9	3.7	1	0.9
Cc1cc2cc(CN(Cc3ccc4c(c3)OCO4)C(=O)c3cnccn3)c3nnnn3c2cc1C	63.2*	60.6*	21.2	0.4	0.4
SMILES	CYP2C9 inhib	CYP2C19 inh	Measles CPE	CYP2C9 activ	CYP2C19 activ
COc1ccc(C(=O)/C=C/c2ccc(OC)c(O)c2)c(F)c1	nt	nt	16.1	nt	nt
Cc1cc(C)nc(SCc2cn3cc(Cl)ccc3n2)n1	nt	nt	19.4	nt	nt
COc1ccc(C(=O)Oc2ccc3c(C)cc(=O)oc3c2C(C)=O)cc1	nt	nt	3.1	nt	nt
O=C(CN1C(=O)COc2ccccc21)NCc1ccccn1	0.9	1.1	8.5	1	1
CC(=O)Nc1cc2c(cc1C(C)=O)OCCO2	13.6	25.5	8.2	0.9	0.7
CC(C)N(Cc1nc(-c2ccccc2)no1)C(=O)CSc1ccccc1	79.2*	91.6*	8.8	0.2	0.1
Cc1ccnc(SCC(=O)N2CCN(c3ccccc3)CC2)n1	nt	nt	6.0	nt	nt
COc1ccc(NC(=O)c2ccccc2O)c(OC)c1	53.3*	60.5*	22.7	0.5	0.4
